This is one part of the list. Unmarked numbers belong to inactive results. The source made the active and inactive calls. Rule as the data show it: active = inhibition above about 4.9%; inactive = the rest.
Tested on: metallo-beta-lactamase IMP-1 (Pseudomonas aeruginosa)
Assay: IMP-1 metallo-beta-lactamase inhibitors, confirmation, biochemical, epi-absorbance, hits shared with VIM-2 screen (AID 2189);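 also: 0% = enzyme with vehicle and 100% = vehicle without enzyme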
Conditions: purified IMP-1 enzyme, absorbance substrate hydrolysis; at 5.6 µM; stronger effect = higher value

| Structure (SMILES) | inhibition |
| --- | --- |
| CCC(=C/c1sc2ccc3ccccc3c2[n+]1C)/C=C1\Sc2ccc3ccccc3c2N1C | 27.6% (active) |
| NC(=O)c1ccc(NC(=O)COC(=O)c2c3c(nc4ccccc24)/C(=C\c2ccc4c(c2)OCO4)CCC3)cc1 | -2.29% |
| CN1C(=O)c2cccc3c(N)ccc(c23)C1=O | 36.2% (active) |
| Oc1ccc2ccc3cccc[n+]3c2c1 | 23.2% (active) |
| NS(=O)(=O)c1ccc(NC(=O)COC(=O)c2c3c(nc4ccccc24)/C(=C\c2ccc4c(c2)OCO4)CCC3)cc1 | -2.39% |
| Nc1c(C(=O)c2cccs2)sc2nsc(SCCN3CCCCC3)c12 | 18.4% (active) |
| Cc1nn(C)cc1N1C(=O)c2cccc3c(N)ccc(c23)C1=O | 29.8% (active) |
| C/C(=N\Nc1ccc(S(N)(=O)=O)cc1[N+](=O)[O-])c1cccs1 | 10.6% (active) |
| COc1cc(/C=C2/SC(=S)N(Cc3ccccc3)C2=O)cc(OC)c1O | 9.27% (active) |
| c1ccc(-c2nccc(-c3ccc(-n4cnc5ccccc54)cc3)n2)nc1 | 0.59% |
| Cc1cc2nc3c(=O)n(Cc4ccccc4)c(=O)[nH]c3nc2cc1N | 13.2% (active) |

From PubChem BioAssay AID2189 (The Scripps Research Institute Molecular Screening Center, 2009)
